# Source: PubChem BioAssay
# PREPL inh: inhibits the human prolyl oligopeptidase-like enzyme. hit rate 0.68% among 320,000. AID 2751. Q4J6C6. recombinant PREPL, fluorescence polarization activity-based probe. inhibition, % at 5.96 µM; in the data active = inhibition above about 43%
# Target sequence (Q4J6C6 whole entry, looked up): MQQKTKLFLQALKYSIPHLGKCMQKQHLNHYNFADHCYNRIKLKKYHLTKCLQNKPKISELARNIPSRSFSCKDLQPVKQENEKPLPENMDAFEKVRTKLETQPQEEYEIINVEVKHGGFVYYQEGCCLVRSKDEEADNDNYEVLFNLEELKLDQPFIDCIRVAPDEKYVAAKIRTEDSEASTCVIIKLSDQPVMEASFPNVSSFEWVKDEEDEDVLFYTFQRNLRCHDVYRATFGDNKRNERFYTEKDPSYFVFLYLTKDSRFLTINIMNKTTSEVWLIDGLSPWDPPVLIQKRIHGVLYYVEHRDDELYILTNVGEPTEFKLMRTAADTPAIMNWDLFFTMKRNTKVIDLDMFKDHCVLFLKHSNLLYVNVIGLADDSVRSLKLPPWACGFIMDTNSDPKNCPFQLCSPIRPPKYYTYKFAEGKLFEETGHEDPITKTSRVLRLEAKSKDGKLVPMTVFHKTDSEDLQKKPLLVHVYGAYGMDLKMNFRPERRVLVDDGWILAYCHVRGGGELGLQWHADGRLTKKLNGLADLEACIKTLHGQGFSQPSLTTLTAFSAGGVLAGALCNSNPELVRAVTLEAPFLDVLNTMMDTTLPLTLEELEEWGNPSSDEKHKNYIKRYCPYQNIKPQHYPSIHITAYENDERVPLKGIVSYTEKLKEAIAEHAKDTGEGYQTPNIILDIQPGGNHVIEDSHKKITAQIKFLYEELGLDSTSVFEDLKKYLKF
# AI-2 QS modul: Vibrio harveyi AI-2 quorum sensing modulation; Vibrio harveyi JMH597 AI-2 luminescence/OD600 ratio, 9 h; hits give low values; strain lacks LuxN and CqsS sensors; 0 = neutral-control median; activity change, % at 7.5 µM; hit rate 0.4% among 300,000; AID 2094; in the data active = activity change below about -75%, passing the limit was not always enough; inconclusive = no clear call, values can overlap the other calls;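 also: luminescence divided by OD600 gain over 9 h not by final OD600 alone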
# ALR inh: human ALR oxidase inhibition via reduced H2O2; P55789; inhibition, % (no concentration beside the values); hit rate 3.8% among 290,000; purified ALR, DTT oxidation, H2O2 HRP-luminol luminescence;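 active = mean replicate inhibition above about 79%, with every replicate also reaching it, limit read from the data; inconclusive = only one of the two criteria met; inactive = mean below limit and not every replicate reaching it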
# CHT allo act: human CHT allosteric activation. Q9GZV3. CHT-expressing cells, membrane potential dye, choline EC20; hits give high values; LV-AA mutant CHT in HEK293 cells. B-score at 10 µM. hit rate 0.49% among 310,000;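 active = initial fluorescence not abnormally high and integrated response B-score, plate-corrected, over 3 SD above library mean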
# CHT block: inhibits the human high affinity choline transporter; CHT-expressing cells, membrane potential dye, choline response; hits give low values; B-score at 10 µM; hit rate 0.86% among 310,000;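 active = B-score over 3 SD under the library average, and starting fluorescence ratio not unusually high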;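 also: choline stimulus applied at its EC90 after an EC20 pre-addition; B-score computed on integrated fluorescence ratio after choline addition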
# Numbers stand for hits; – = inactive; ? = inconclusive; · = no result given. In the library only some 5% were active in any assay of this set; here they are far more common.
SMILES,PREPL inh,AI-2 QS modul,ALR inh,CHT allo act,CHT block
C#CCSc1nnc(C)c(C)n1,–,–,–,–,–
CC1(C)C2CCC(C2)C1(C)NC(=O)CNC1CCCCC1 (centres undefined),–,–,–,–,–
Oc1sc(C=Nc2ccccc2)c2ccccc12,–,–,84,–,–
COc1ccc(OCC(O)Cn2c(=N)n(CCN3CCOCC3)c3ccccc32)cc1 (centres undefined),–,–,–,–,–
COc1cccc(/C=C(\C#N)c2nc3ccccc3[nH]2)c1OCC(=O)O,–,–,·,–,–
CCN1CCN(c2ccc(N=Cc3ccccc3O)cc2)CC1,–,–,98,–,–
Cc1ccc(NCc2n[nH]c(=S)n2-c2ccccc2)cc1,–,–,98.1,–,–
CCc1cc(C(=O)Cc2cnn(-c3ccccc3)c2)c(O)cc1O,–,–,–,–,–
Cc1cc(C)n2nc(SCC(=O)N/N=C/c3ccccc3F)nc2n1,50,–,–,–,–
CCc1nc2ccccc2nc1N1CCN(S(=O)(=O)c2ccccc2)CC1,–,–,–,–,–
Cc1ccc(CN2CCNC(=O)C2CC(=O)N(C)CCc2cnn(C)c2)cc1 (centres undefined),·,–,–,–,–
CCOC(=O)c1c(C)[nH]c(C(=O)NCC(c2ccco2)N2CCCCC2)c1C (centres undefined),–,·,–,·,·
COc1ccc(NS(=O)(=O)c2cccc(NC(=O)CNC(C)=O)c2)cc1,–,–,–,–,–
CCCn1c(/N=C/c2ccccc2O)nc2ccccc21,–,–,–,–,–
Cc1ccc(Nc2nc(-c3sc(N)nc3C)cs2)cc1,·,–,–,–,–
O=C(Cc1cnn(-c2ccccc2)c1)c1ccc(O)c(O)c1O,–,–,100,–,–
CCc1ccc2c(COC(=O)C3CSC4(C)CCC(=O)N34)cc(=O)oc2c1 (centres undefined),–,·,–,·,·
CCN1CCCc2cc(CN(CCN3CCOCC3)C(=S)Nc3ccc(C)cc3)ccc21,–,–,99.0,–,–
Cc1ccc(-c2n[nH]c(=S)n2-c2ccccc2)cc1,–,–,–,–,–
CC(Sc1nc2ccccc2s1)C(=O)N(C)Cc1ccccc1 (centres undefined),–,–,·,–,–
C=CCc1c(C)nc(-c2ccccc2)nc1Nc1ccc(O)cc1,–,–,99,–,–
O=C(N/N=C/C=C/c1ccco1)/C(=C/c1ccccc1)NC(=O)c1ccccc1,–,–,–,–,–
CCCCN(Cc1cc2cc(OC)ccc2[nH]c1=O)S(=O)(=O)c1ccc(C)cc1,–,–,–,–,–
COC(=O)CSc1nc2ccc(NC(C)=O)cc2s1,–,–,–,–,–
Cc1noc(NC(=O)c2ccc(F)cc2)c1C#N,–,–,–,–,–
SMILES,PREPL inh,AI-2 QS modul,ALR inh,CHT allo act,CHT block
Cc1cccc(OCC(=O)Nc2ccc(C(=O)Nc3ccccc3C(=O)O)cc2)c1C,–,–,–,–,-5.6
O=C(OCC(=O)N1CCC(Cc2ccccc2)CC1)c1ccc(CO)cc1,–,·,·,·,·
O=C(CSC(=S)N1CCOCC1)c1cc2ccccc2oc1=O,–,–,96,–,–
COc1ccc(CN2C(=O)C3C4C=CC(C4)C3C2=O)cc1 (centres undefined),–,–,99.9,–,–
CCOc1cc(-c2c(C#N)c(N)nc3c2CCCC3C)ccc1O (centres undefined),–,–,98,–,–
CN1CCc2c(sc3nc(NCCO)n(-c4cccc(Cl)c4)c(=O)c23)C1,–,–,–,–,–
CC(=O)/C(=N/Nc1ccc([N+](=O)[O-])cc1)N1CCCc2ccccc21,–,·,–,–,–
CCSc1nnc(NC(=O)Cn2cnc3ccccc3c2=O)s1,–,-81,–,–,–
Nc1nc(-c2ccccc2Br)cs1,–,–,98,–,–
CN(CC1CCOCC1)C(=O)CC1C(=O)NCCN1CC(c1ccccc1)c1ccccc1 (centres undefined),–,–,–,–,–
CN1CCN(C(=O)/C(=C/c2ccc([N+](=O)[O-])cc2)NC(=O)c2ccccc2)CC1,–,–,·,–,–
COc1ccc2c(COC(=O)CNS(=O)(=O)c3ccc(C)c(C)c3)cc(=O)oc2c1,–,·,–,·,·
O=C(O)c1ccccc1Nc1ccc(OC(F)F)cc1,–,–,100,–,–
COc1ccc(-c2noc(CN(C)S(=O)(=O)c3ccccc3)n2)cc1OC,–,–,97,–,–
Cc1ccccc1-c1nc(CS(=O)CC(=O)NCCCN(C)c2ccccc2)c(C)o1 (centres undefined),–,–,99.4,–,–
CCN(CC)S(=O)(=O)c1cccc(-c2cn3cccnc3n2)c1,–,–,99,–,–
CC(=O)Nc1ccc(NC(=O)c2c(C)noc2C)cc1,–,–,–,–,–
COc1ccc(C(CNC(=O)c2cccc(NS(=O)(=O)c3ccc(Br)cc3)c2)N(C)C)cc1 (centres undefined),–,–,–,–,–
O=C(CCCc1c[nH]c2ccccc12)N1CCN(c2ccc(N3CCOCC3)nn2)CC1,–,–,90.0,–,–
Fc1ccccc1N1CCN(Cc2nc(-c3ccccc3)no2)CC1,–,–,–,–,–
CN(Cc1ccccc1)C(=O)COc1cc(Cl)ccc1Cl,–,–,–,–,–
COc1cc(/C=N/NC(=O)CSc2n[nH]c(=O)[nH]c2=O)cc(OC)c1O,–,–,98,–,–
O=C(N/N=C/c1c(O)n(-c2ccc(Cl)cn2)c(=O)c2ccccc12)c1ccncc1,–,–,80,–,–
Cc1oc(-c2ccc(F)cc2)cc1-c1nn2c(-c3ccoc3C)nnc2s1,–,–,97,–,–
O=C(Nc1cccc(S(=O)(=O)N2CCCCC2)c1)c1ccccc1NS(=O)(=O)c1ccc(F)cc1,–,–,–,–,–
SMILES,PREPL inh,AI-2 QS modul,ALR inh,CHT allo act,CHT block
C/C(=N\NC(=O)CN1CCN(S(=O)(=O)c2ccc(C)cc2)CC1)c1ccc(O)cc1,–,–,99.1,–,–
Cc1ccc(/C(N)=N/OC(=O)Cc2ccccc2)cc1,–,–,–,–,–
CCOC(=O)C(Cc1ccccc1)C(=O)NCc1cccnc1 (centres undefined),–,–,–,–,–
CCN(CCCNC(=O)COc1cc(=O)n(C)c2ccccc12)c1cccc(C)c1,–,–,98,–,–
Cc1cccc(C(=O)N/N=C2\CS(=O)(=O)N(C)c3ccsc32)c1,–,–,·,–,–
O=C(O)c1ccc2c(c1)C(=O)N(c1ccc(Nc3ccccc3)cc1)C2=O,·,–,98,–,–
CCn1c(SCC(=O)Nc2ccc(C(C)=O)cc2)nc2nc3c(cc2c1=O)COC(C)(C)C3,–,–,–,–,–
CCCCCCCC(=O)N1CCN(c2cc3c(cc2F)c(=O)c(C(=O)O)cn3CC)CC1,·,–,–,–,–
COc1cc(-c2cc(C(=O)O)c3c(OC)c(OC)c(OC)cc3n2)ccc1O,–,–,98,–,–
CCOC(=O)C(=O)NNc1ccc(Cl)cc1,–,–,100,–,–
CC1(C)Cc2nc3n[nH]c(N)c3cc2CO1,–,–,87,–,–
CCN(CC)c1ccc(NC(=O)c2cc(Cl)ccc2OC)cc1,–,–,98,–,–
CC(=O)Nc1ccc(NC(=O)COC(=O)CCc2nc3ccccc3s2)cc1,–,–,–,–,–
CCOC(=O)C1CCN(C2=NC(=O)/C(=C/c3ccc(Cl)cc3)S2)CC1,–,–,96.5,–,–
